Source: PubChem BioAssay
ssDAF-12 act: S. stercoralis DAF-12 activation, primary screen | HEK293 ssDAF-12/GRIP1 lit1-tk-luc reporter, luminescence; % of 3 µM dafachronic acid response | activation, % at 6.8 µM | 370,000 compounds, 1% hits | AID 652126;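 active = activation above the mean over all tested compounds plus 3 SD, cut at about 0.9% in these data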;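 note: 0% = DMSO-only wells and 100% = 3 µM delta7-dafachronic acid wells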
hgDAF-12 ag: agonists of H. glycines DAF-12 nuclear receptor | activation, % at 6.8 µM | HEK293 GAL4-hgDAF12 UAS-luciferase reporter, agonist luminescence; normalized to butyrate control | 370,000 compounds, 1.8% hits;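 active = activation above a cutoff set at the mean of all screened compounds plus 3 SD, cut at about 10% in these data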;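 note: 0% = DMSO wells and 100% = sodium butyrate wells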
hcDAF12 agonist: activates DAF-12 receptor from parasite H. contortus; AID 652067; 370,000 compounds, 1.4% hits; HEK293 hcDAF-12 lit1-tk-luc reporter, luminescence; 0% DMSO, 100% Δ7-dafachronic acid; activation, % at 6.8 µM;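 active = activation above the mean of all tested compounds plus 3 SD, cut at about 5.5% in these data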;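 note: 100% = response to 3 µM Δ7-dafachronic acid high control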
DAX1 inh-1: blocks DAX1 repression of SF-1 activated StAR promoter | HEK293T StAR-luciferase reporter, SF-1/DAX-1 repression relief | inhibition, % at 6.8 µM | 370,000 compounds, 1.1% hits;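 active = inhibition above the mean over all tested compounds plus 3 SD, cut at about 3.6% in these data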;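 note: 0% = DAX-1 cells with DMSO and 100% = cells lacking DAX-1 with DMSO; higher inhibition means more luminescence from relief of DAX-1 repression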
DAX1 inh-2: NR0B1 (DAX1) inhibition; HEK293 Gal4-DAX1 luciferase reporter, luminescence; inhibition, % at 6.75 µM; 340,000 compounds, 0.99% hits;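 active = inhibition above the mean over all tested compounds plus 3 SD, cut at about 4.2% in these data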;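 note: 0% = DAX1-transfected cells with DMSO and 100% = empty-vector control cells with DMSO; inhibition shows as a rise in luminescence from relieved DAX1 repression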
Target sequence (P51843 207-470 limits assumed): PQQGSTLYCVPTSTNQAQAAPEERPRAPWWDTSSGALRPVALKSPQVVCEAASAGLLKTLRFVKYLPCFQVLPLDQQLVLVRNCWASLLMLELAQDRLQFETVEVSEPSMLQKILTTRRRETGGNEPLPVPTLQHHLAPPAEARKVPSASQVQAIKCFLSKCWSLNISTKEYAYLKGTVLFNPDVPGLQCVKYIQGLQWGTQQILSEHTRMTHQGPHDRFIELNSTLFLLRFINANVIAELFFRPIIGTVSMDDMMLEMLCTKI
LXR ag: activates human LXR-beta, counter-screen for hcDAF-12 agonists; shares compounds with hcDAF12 agonist; HEK293 Gal4-LXR tk-luc reporter, luminescence, 24 h; normalized: DMSO 0%, positive control 100%; AID 743027; activation, % at 6.8 µM; 3,400 tested, under 10 active;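 active = mean percent activation of the reporter above a cutoff set as the average over tested compounds plus their standard deviation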
Target sequence (P55055 whole entry, looked up, the tested form may be a part): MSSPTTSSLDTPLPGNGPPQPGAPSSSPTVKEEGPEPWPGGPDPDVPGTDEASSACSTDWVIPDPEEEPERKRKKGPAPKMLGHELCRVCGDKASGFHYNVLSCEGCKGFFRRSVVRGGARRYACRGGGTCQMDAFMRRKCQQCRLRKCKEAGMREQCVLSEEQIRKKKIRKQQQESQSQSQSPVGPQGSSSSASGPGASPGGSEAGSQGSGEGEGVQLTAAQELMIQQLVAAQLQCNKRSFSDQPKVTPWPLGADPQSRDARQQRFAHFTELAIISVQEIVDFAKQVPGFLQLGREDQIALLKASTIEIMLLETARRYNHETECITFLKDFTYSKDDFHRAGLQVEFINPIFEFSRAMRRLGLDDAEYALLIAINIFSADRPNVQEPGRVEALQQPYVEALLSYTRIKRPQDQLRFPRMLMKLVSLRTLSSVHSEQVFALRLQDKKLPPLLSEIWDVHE
hcDAF12 ag: confirmation of H. contortus DAF-12 agonists. 3,400 compounds, 61% hits. shares compounds with hcDAF12 agonist. HEK293 hcDAF-12 lit1-tk-luc reporter, luminescence; % of Δ7-dafachronic acid response. activation, % at 6.8 µM. AID 743032;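 active = mean activation across triplicate tests above the threshold derived from the earlier primary screen, cut at about 5.5% in these data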;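 note: 0% = DMSO only wells and 100% = 3 µM Δ7-dafachronic acid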
hgDAF12 ag: confirmation of H. glycines DAF-12 agonists. shares compounds with hgDAF-12 ag. HEK293 GAL4-hgDAF12 luciferase reporter, agonist mode; percent of butyrate response. activation, % at 6.8 µM. 3,300 compounds, 80% hits. AID 743050;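 active = mean activation over triplicate wells above the hit cutoff derived from the earlier primary screen, cut at about 11% in these data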;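 note: 0% = DMSO low control and 100% = 2 mM sodium butyrate high control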
LXRb DAF12 ctr: LXR-beta agonism as DAF-12 counter-screen | shares compounds with hgDAF-12 ag | HEK293 Gal4-LXR luciferase reporter, 24 h | activation, % at 6.8 µM | 3,300 tested, under 10 active | AID 743051;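 active = mean activation of the triplicate above a set limit carried over from the primary screen, none filed active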
Starred values were filed as active, the others as inactive; . = no result shown. Sampled rows, rich in hits. Any-hit rate of the full collection: about 4.1%.

SMILES | ssDAF-12 act | hgDAF-12 ag | hcDAF12 agonist | DAX1 inh-1 | DAX1 inh-2 | LXR ag | hcDAF12 ag | hgDAF12 ag | LXRb DAF12 ctr
CC[C@H](NC(=O)[C@H]1O[C@@H](n2cnc3c(=O)[nH]c(N)nc32)[C@H](O)[C@@H]1O)c1ccccc1 | -0.5 | 2.2 | 0.0 | 0.8 | . | . | . | . | .
CCCCNC(=O)C[C@@H]1C(=O)N2CCCC3=C2[C@@]1(C(=O)OCC)CCC3 | -1.1 | 4.2 | 2.5 | -1.1 | . | . | . | . | .
COC(=O)C1C(=O)c2c([nH]c(C(=O)OCCOC(C)C)c2C)CC1C (stereo unspecified) | -0.6 | 4.3 | 0.4 | -0.4 | . | . | . | . | .
COC(=O)C1=NN(c2ccccc2OC)C2C(=O)N(c3ccccc3OC)C(=O)C12 (stereo unspecified) | 0.2 | 2.1 | 7.2* | 0.8 | 0.2 | -0.1 | -0.1 | . | .
O=C(Nc1ccc(Cl)cn1)c1ccccc1F | 1.2* | 15.1* | 6.6* | 2.7 | 2.0 | 1.2 | 7.8* | 17.7* | 0.8
Nc1ccccc1C(=O)NC(=O)Nc1ccc(Oc2ncc(Br)cn2)c(Cl)c1 | -0.1 | -2.0 | -1.0 | 0.2 | 3.5 | . | . | . | .
Cc1ccc2nc(-c3ccc(NC(=O)CCS(=O)(=O)c4ccccc4)cc3)sc2c1 | 1.5* | 18.3* | 8.9* | 0.9 | -4.6 | 1.3 | 7.6* | 13.3* | 0.8
CC1CCC(NC(=O)c2ccc3c(c2)OCO3)CC1 (stereo unspecified) | 0.8 | 15.1* | 9.0* | 9.1* | -0.6 | 1.5 | 8.6* | 18.9* | 0.9
Cc1ccc(NC(=O)CSCC(=O)OC(C)C(=O)Nc2ccccc2C)cc1 (stereo unspecified) | -0.6 | 3.1 | 1.0 | 1.4 | 0.1 | . | . | . | .
CC(=O)Nc1cccc(/C(C)=N/NC(=O)c2cccs2)c1 | 0.1 | 17.8* | 6.7* | 1.7 | 3.9 | 0.1 | 0.9 | 0.9 | 0.1
Cc1ccccc1Nc1cc(C)c2c(O)cccc2n1 | -0.8 | 0.9 | 0.7 | 0.2 | -0.2 | . | . | . | .
C/C(=N\NC(=O)c1c[nH]c2ccccc12)c1ccccn1 | -0.3 | 7.4 | 3.9 | 0.8 | 0.7 | . | . | . | .
Cc1nnc(CN(C)C(=O)c2cc(COc3ccc(C)c(C)c3)on2)o1 | -0.7 | 2.7 | 0.8 | 0.1 | 1.6 | . | . | . | .
Cc1ccc(-n2nc(CC#N)c(C#N)c2N)cc1 | 0.2 | 2.3 | 1.5 | 0.5 | 0.8 | . | . | . | .
Cc1ccc(-c2cc(-c3ccc(C)cc3O)[nH]n2)cc1 | 2.9* | 19.1* | 15.1* | 3.2 | 5.1* | 1.6 | 10.4* | 22.2* | 1.1
C/C(=N\Nc1nncc2ccccc12)c1ccc(O)cc1 | 0.6 | 16.1* | 7.0* | 1.8 | -0.9 | 1.3 | 3.5 | 9.4 | 0.7
Oc1ccc(-c2csc(-c3c[nH]c4ccccc34)n2)c(O)c1 | 2.7* | 14.2* | 8.3* | 3.5 | 3.2 | 1.2 | 9.2* | 17.0* | 0.8
Cn1nnc2cc(C(=O)NC3CC3)ccc21 | -1.2 | 1.8 | 0.8 | 0.0 | -1.5 | . | . | . | .
O=S1(=O)c2ccc(Br)cc2OC[C@H](Cc2ccccc2)N1Cc1cn(CCC2OCCCO2)nn1 | -1.2 | 2.0 | 0.2 | 0.3 | . | . | . | . | .
Cc1cc(N2CCOCC2)n2ncc(-c3ccccc3Cl)c2n1 | 0.4 | 17.5* | 6.9* | 2.7 | 4.0 | 1.3 | 7.0* | 15.9* | 0.7
O=C(NC1CCCc2c1cnn2-c1ccc(F)cc1F)c1cccs1 (stereo unspecified) | -2.1 | -5.3 | -3.3 | . | . | . | . | . | .
CSc1nc(O)c(/C=C2\C=Nc3ccccc32)[nH]1 | 0.3 | 10.3 | 12.1* | 1.1 | 1.1 | 0.2 | 10.5* | . | .
Nc1ccc2nc(-c3ccccc3)cnc2c1 | 0.5 | 6.9 | 4.6 | 1.3 | 3.3 | . | . | . | .
CCCOc1ccc(-c2nc(OC)c3ccccc3n2)cc1 | 2.6* | 17.4* | 15.9* | 4.1* | 1.4 | -0.2 | 3.9 | 3.5 | 0.1
COC(=O)c1ccc(NC(=O)c2ccc3nccnc3c2)cc1 | -1.1 | 2.9 | -2.6 | -0.3 | -0.5 | . | . | . | .
SMILES | ssDAF-12 act | hgDAF-12 ag | hcDAF12 agonist | DAX1 inh-1 | DAX1 inh-2 | LXR ag | hcDAF12 ag | hgDAF12 ag | LXRb DAF12 ctr
COc1cc(SC)ccc1C(=O)Nc1ccc2c(c1)CCC2 | 4.0* | 21.8* | 16.7* | 2.0 | 4.0 | 1.2 | 13.5* | 21.8* | 0.9
COc1cc(/C=N/O)ccc1OCc1ccc(Cl)cc1 | 0.5 | 18.8* | 7.9* | 4.0* | . | 1.2 | 5.7* | 15.3* | 1.0
Cc1ccnc(NC(=O)c2cc3cc(F)ccc3s2)c1 | 2.4* | 21.9* | 9.9* | 3.3 | 2.4 | 1.6 | 8.4* | 19.2* | 1.1
CNC(=O)COc1ccc(C=O)cc1OC | -0.5 | -1.2 | 2.0 | -0.2 | -0.5 | . | . | . | .
COc1ccc(C(=O)Nc2ccc3ccccc3c2)c(OC)c1 | 3.7* | 15.2* | 15.6* | 2.9 | 5.8* | 1.9 | 14.7* | 26.1* | 1.1
Cc1cc(NN)nc2ccc(Cl)cc12 | -0.4 | -2.5 | 1.6 | 0.4 | -0.4 | . | . | . | .
CN1[C@H](Cc2ccccc2)COc2cccc(F)c2S1(=O)=O | -0.3 | -1.3 | -3.1 | -1.0 | . | . | . | . | .
Cc1ccc(/C=C/c2ccc3cccc(O)c3n2)s1 | 1.5* | 17.5* | 8.9* | 1.5 | 3.6 | 1.4 | 14.9* | 16.1* | 0.9
Cc1cccc(Nc2n[nH]c(C)c2[N+](=O)[O-])c1 | -0.2 | 14.4* | 6.8* | 3.7* | 2.3 | 1.1 | 5.8* | 13.7* | 0.7
Cc1cccc(/C(N)=N/OC(=O)c2cccs2)c1 | 1.8* | 15.3* | 7.9* | 3.5 | 3.5 | 0.8 | 5.7* | 16.9* | 0.8
COC(=O)[C@]12C[C@H](CC(=O)NCc3ccccc3)C(=O)N(CCc3ccc(OC)c(OC)c3)C1=C[C@H](COCc1ccccc1)O[C@@H]2C | -1.8 | 1.2 | -3.6 | -0.8 | . | . | . | . | .
O=C(/C=C/Nc1ccc(F)c(F)c1)c1cccs1 | 0.9 | 14.6* | 15.6* | 3.3 | 4.1 | 2.4 | 14.9* | 23.0* | 0.9
Cc1ccc(Cn2cc(COC(=O)N3CCCC3)nn2)cc1 | -0.3 | -1.4 | -3.9 | 0.1 | . | . | . | . | .
N=c1c(C(=O)NCCN2CCOCC2)cc2c(=O)n3ccccc3nc2n1CCc1ccccc1 | -1.9 | 4.8 | -0.6 | -1.2 | 0.6 | . | . | . | .
Cc1ccc(Nc2nc(-c3cccs3)cs2)nc1 | 0.7 | 14.7* | 13.2* | 4.0* | 2.2 | 1.6 | 13.8* | 9.5 | 1.0
Fc1ccc(CN2CCN(c3ncc(Cc4ccccc4)cn3)CC2)c(Cl)c1 | -2.0 | -5.8 | -3.7 | -4.6 | . | . | . | . | .
